Experiments:
[1] = target: T1, Serine/threonine-protein kinase D2 (Homo sapiens) (UniProt Q9BZL6); conditions: at 1 µM;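 note: mean value of PRKD2 inhibition, from the GSK PKIS screening panel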
T1 sequence (whole entry): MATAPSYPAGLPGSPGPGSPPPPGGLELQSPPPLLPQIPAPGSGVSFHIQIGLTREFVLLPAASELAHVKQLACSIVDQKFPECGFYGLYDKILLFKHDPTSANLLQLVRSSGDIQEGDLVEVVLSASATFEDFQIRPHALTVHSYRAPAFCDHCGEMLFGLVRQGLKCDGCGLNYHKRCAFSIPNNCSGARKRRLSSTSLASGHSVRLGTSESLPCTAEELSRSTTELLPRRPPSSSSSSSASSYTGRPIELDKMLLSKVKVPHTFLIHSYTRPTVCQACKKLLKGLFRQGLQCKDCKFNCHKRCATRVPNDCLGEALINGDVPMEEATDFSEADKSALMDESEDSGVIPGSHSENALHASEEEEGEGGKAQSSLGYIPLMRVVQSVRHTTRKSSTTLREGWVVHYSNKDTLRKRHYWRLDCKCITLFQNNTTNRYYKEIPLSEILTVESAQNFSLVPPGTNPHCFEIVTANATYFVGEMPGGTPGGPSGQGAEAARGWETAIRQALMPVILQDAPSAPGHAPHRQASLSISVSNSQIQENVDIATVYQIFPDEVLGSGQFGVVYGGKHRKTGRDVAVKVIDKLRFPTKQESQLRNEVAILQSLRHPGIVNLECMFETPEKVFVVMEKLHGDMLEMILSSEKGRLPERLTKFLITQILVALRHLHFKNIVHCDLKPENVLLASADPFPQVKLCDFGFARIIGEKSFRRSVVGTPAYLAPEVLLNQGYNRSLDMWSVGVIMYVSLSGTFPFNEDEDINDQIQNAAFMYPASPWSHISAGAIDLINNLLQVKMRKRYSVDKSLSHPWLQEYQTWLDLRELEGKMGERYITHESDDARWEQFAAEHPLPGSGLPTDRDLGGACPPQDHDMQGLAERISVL

[2] = target: T2, Serine/threonine-protein kinase D3 (Homo sapiens) (UniProt O94806); conditions: at 0.1 µM
T2 sequence (whole entry): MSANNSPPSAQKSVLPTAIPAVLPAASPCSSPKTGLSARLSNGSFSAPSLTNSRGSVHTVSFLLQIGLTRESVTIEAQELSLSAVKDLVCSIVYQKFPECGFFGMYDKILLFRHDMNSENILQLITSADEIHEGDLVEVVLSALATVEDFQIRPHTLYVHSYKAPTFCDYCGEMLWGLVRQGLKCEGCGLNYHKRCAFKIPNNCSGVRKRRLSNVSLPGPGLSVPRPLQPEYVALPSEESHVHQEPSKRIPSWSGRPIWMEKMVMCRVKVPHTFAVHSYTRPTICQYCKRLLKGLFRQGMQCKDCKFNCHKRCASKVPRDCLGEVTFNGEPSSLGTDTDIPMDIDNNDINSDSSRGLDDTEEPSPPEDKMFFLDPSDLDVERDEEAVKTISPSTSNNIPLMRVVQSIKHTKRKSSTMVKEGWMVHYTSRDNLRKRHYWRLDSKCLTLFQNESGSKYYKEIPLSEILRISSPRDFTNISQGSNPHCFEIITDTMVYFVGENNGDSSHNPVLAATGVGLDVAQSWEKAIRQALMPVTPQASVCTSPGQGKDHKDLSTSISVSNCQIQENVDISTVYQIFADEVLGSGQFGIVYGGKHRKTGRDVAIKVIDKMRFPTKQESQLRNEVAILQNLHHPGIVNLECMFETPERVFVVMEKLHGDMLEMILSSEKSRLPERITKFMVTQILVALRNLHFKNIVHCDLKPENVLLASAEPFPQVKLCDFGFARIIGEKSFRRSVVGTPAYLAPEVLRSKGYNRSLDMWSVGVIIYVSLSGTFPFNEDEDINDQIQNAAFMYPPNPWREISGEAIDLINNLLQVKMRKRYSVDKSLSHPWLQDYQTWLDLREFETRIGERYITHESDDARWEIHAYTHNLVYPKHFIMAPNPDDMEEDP

[3] = target: T2, Serine/threonine-protein kinase D3 (Homo sapiens); conditions: at 1 µM
[4] = target: T3, cGMP-dependent protein kinase 1 (Homo sapiens) (UniProt Q13976); conditions: at 0.1 µM
T3 sequence (whole entry): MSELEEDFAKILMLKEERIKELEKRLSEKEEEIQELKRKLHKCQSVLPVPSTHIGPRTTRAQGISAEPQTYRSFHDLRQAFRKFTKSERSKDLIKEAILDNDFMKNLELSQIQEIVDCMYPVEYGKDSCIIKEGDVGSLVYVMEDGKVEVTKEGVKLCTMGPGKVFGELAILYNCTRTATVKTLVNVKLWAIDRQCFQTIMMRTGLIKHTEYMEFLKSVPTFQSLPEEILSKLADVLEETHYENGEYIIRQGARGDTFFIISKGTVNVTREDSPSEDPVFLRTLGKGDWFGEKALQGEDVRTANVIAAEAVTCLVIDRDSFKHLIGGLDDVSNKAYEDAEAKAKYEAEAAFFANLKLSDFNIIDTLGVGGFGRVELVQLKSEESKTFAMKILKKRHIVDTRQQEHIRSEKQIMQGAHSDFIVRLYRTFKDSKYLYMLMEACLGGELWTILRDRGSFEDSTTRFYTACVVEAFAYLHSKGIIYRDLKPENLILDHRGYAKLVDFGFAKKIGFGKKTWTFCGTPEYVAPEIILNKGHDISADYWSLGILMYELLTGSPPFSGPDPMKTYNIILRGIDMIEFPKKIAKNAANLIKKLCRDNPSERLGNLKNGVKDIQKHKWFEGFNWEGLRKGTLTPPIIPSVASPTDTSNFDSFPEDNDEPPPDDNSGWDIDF

[5] = target: T3, cGMP-dependent protein kinase 1 (Homo sapiens); conditions: at 1 µM
[6] = target: T4, cGMP-dependent protein kinase 2 (Homo sapiens) (UniProt Q13237); conditions: at 0.1 µM
T4 sequence (whole entry): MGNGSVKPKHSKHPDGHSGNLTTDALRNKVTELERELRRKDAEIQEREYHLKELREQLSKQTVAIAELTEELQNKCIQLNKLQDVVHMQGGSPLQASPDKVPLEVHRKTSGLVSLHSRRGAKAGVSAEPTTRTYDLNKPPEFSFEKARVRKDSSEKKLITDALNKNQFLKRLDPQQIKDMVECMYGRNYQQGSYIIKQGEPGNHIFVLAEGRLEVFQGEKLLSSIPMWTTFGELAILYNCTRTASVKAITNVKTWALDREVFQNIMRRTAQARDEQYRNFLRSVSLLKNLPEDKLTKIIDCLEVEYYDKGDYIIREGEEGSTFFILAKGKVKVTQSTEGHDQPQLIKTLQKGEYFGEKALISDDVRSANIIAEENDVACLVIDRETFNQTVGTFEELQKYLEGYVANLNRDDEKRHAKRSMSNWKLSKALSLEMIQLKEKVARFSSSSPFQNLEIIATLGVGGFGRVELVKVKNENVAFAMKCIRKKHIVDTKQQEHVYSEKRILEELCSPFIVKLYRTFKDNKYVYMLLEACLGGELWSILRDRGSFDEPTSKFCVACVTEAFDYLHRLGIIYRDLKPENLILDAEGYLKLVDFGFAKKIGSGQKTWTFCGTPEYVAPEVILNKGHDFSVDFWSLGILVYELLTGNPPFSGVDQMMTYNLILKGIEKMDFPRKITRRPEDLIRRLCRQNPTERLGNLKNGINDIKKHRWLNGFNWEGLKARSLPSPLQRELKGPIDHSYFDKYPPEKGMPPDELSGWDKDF

[7] = target: T4, cGMP-dependent protein kinase 2 (Homo sapiens); conditions: at 1 µM
[8] = target: T5, cAMP-dependent protein kinase catalytic subunit PRKX (Homo sapiens) (UniProt P51817); conditions: at 0.1 µM
T5 sequence (whole entry): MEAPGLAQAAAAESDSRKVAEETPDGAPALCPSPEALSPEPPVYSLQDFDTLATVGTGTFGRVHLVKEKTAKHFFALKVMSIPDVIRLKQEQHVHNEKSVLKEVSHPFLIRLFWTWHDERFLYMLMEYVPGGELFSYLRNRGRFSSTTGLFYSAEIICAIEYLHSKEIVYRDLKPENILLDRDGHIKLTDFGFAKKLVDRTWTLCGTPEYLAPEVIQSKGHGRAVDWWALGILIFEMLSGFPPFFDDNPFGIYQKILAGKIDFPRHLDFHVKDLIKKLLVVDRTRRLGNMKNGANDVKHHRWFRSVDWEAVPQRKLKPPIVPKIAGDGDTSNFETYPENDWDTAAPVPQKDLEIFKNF

[9] = target: T5, cAMP-dependent protein kinase catalytic subunit PRKX (Homo sapiens); conditions: at 1 µM
[10] = target: Rho-associated protein kinase 1 (Homo sapiens) (UniProt Q13464); conditions: at 0.1 µM
[11] = target: Rho-associated protein kinase 1 (Homo sapiens) (UniProt Q13464); conditions: at 1 µM
[12] = target: Rho-associated protein kinase 2 (Homo sapiens) (UniProt O75116); conditions: at 0.1 µM
[13] = target: Rho-associated protein kinase 2 (Homo sapiens) (UniProt O75116); conditions: at 1 µM
[14] = target: Ribosomal protein S6 kinase alpha-1 (Homo sapiens) (UniProt Q15418); conditions: at 0.1 µM
[15] = target: Ribosomal protein S6 kinase alpha-1 (Homo sapiens) (UniProt Q15418); conditions: at 1 µM
[16] = target: Ribosomal protein S6 kinase alpha-3 (Homo sapiens) (UniProt P51812); conditions: at 0.1 µM
[17] = target: Ribosomal protein S6 kinase alpha-3 (Homo sapiens) (UniProt P51812); conditions: at 1 µM
[18] = target: Ribosomal protein S6 kinase alpha-2 (Homo sapiens) (UniProt Q15349); conditions: at 0.1 µM
[19] = target: Ribosomal protein S6 kinase alpha-2 (Homo sapiens) (UniProt Q15349); conditions: at 1 µM
[20] = target: Ribosomal protein S6 kinase alpha-6 (Homo sapiens) (UniProt Q9UK32); conditions: at 0.1 µM;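 note: reported value is the mean inhibition of RSK4, from the GSK PKIS kinase inhibitor screen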
Sequence of Ribosomal protein S6 kinase alpha-6 (Homo sapiens) (Q9UK32 whole entry): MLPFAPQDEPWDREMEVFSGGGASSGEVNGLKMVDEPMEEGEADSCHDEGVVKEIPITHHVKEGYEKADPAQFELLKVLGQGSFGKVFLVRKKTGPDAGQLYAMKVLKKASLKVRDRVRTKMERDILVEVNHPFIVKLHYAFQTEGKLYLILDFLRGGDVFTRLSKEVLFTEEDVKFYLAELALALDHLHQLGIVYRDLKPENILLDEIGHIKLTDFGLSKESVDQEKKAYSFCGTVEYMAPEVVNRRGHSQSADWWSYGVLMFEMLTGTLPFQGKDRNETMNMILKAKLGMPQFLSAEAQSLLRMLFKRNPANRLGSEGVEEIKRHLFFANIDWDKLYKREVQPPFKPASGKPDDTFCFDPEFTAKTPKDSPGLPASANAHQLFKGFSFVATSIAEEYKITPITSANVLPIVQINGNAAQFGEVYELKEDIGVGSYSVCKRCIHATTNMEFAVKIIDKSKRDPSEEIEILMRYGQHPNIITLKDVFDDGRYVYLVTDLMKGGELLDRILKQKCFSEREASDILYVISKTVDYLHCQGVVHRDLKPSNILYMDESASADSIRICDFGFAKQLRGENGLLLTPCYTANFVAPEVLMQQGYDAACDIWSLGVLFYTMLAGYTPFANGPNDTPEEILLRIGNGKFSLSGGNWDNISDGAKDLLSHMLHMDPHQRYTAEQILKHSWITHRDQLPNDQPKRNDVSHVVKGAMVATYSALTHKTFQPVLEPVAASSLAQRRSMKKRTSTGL

Sequence of Ribosomal protein S6 kinase alpha-3 (Homo sapiens) (P51812 whole entry): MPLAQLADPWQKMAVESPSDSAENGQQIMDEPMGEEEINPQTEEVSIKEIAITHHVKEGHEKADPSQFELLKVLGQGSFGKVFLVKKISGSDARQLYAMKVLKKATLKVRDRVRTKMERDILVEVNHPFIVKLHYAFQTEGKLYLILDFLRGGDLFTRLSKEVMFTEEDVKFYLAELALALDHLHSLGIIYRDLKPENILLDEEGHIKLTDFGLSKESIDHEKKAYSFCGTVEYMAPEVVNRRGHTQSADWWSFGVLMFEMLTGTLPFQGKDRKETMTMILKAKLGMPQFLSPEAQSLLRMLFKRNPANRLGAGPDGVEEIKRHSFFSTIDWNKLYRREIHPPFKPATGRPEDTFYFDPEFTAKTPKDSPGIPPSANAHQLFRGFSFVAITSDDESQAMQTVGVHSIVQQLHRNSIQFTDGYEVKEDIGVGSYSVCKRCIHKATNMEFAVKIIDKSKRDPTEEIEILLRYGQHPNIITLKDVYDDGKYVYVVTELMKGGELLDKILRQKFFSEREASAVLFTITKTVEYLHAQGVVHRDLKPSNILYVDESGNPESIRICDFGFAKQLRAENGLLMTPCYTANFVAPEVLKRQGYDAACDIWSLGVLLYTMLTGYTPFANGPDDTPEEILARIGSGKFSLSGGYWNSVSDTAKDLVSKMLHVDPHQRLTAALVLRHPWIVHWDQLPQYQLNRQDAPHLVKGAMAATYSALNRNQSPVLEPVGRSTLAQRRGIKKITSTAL
Sequence of Rho-associated protein kinase 2 (Homo sapiens) (O75116 whole entry, looked up): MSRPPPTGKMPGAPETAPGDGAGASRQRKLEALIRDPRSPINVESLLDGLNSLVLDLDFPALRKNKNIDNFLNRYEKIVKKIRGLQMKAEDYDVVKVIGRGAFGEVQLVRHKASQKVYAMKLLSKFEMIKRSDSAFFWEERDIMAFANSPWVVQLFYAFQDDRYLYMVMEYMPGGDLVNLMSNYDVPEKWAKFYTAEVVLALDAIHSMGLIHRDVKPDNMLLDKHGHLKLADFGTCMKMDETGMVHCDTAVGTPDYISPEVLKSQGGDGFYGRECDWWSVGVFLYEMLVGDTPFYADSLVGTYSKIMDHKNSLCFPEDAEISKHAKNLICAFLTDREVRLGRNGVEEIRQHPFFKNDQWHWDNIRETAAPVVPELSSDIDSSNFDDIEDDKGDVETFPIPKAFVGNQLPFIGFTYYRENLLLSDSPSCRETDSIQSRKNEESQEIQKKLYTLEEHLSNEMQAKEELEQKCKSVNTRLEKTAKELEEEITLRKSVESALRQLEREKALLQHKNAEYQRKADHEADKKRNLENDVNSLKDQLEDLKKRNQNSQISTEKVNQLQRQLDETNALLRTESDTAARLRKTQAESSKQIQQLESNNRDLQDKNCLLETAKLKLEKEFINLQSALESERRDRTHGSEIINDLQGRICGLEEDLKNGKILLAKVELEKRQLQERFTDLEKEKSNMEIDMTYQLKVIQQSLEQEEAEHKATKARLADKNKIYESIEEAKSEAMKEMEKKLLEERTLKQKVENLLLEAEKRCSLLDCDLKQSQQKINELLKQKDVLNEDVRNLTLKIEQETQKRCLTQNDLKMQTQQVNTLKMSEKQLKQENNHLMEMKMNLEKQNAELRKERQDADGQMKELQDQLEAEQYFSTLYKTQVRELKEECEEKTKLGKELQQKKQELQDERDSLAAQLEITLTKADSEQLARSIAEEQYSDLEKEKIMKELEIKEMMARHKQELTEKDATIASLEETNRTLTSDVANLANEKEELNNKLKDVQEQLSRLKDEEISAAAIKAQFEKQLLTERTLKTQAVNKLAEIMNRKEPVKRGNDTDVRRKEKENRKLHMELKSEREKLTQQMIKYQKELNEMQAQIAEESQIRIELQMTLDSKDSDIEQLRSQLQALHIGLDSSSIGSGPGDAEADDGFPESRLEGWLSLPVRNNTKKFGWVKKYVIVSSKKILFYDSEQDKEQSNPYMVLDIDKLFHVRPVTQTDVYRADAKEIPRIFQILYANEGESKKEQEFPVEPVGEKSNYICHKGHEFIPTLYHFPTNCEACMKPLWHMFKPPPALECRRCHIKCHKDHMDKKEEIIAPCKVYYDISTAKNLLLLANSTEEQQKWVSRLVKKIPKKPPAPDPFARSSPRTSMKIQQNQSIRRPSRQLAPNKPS
Sequence of Ribosomal protein S6 kinase alpha-1 (Homo sapiens) (Q15418 whole entry): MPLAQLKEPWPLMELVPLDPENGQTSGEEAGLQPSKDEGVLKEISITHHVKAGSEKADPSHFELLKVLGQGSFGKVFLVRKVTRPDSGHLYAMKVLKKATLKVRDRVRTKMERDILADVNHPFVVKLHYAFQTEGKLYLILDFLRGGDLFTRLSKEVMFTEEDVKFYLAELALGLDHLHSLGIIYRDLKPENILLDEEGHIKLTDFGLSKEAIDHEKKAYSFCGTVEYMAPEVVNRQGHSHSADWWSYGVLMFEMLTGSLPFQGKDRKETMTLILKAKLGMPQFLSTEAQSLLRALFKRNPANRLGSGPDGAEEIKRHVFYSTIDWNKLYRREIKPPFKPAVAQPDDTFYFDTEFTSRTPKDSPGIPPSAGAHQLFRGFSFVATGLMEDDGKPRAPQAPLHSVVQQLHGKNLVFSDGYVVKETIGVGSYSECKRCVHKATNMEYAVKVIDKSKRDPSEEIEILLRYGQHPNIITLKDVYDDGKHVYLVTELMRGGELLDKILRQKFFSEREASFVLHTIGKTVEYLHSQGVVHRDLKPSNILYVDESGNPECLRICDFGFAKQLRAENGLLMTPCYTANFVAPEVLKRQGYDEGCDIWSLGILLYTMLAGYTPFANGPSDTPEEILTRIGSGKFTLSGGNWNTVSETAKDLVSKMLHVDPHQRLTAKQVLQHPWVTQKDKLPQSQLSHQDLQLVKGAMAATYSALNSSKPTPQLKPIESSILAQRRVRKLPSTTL
Sequence of Ribosomal protein S6 kinase alpha-2 (Homo sapiens) (Q15349 whole entry): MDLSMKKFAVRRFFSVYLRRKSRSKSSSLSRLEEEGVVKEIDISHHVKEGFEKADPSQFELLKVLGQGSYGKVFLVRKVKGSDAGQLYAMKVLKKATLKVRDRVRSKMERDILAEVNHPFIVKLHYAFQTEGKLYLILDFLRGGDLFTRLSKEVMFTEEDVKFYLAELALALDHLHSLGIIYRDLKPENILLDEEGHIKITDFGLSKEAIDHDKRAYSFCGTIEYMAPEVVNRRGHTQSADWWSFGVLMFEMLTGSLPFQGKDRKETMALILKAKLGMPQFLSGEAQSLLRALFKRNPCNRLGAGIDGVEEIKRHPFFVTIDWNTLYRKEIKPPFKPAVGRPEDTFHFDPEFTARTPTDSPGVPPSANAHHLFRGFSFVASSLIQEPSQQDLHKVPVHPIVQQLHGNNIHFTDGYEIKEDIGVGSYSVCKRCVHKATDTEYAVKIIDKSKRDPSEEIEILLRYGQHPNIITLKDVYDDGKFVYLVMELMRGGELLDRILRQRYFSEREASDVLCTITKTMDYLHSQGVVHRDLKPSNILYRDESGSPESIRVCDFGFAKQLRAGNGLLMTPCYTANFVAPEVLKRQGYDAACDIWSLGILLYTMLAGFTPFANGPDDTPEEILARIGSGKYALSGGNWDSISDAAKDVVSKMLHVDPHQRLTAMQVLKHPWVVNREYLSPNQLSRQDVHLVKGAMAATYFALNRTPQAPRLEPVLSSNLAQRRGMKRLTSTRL

Compound	inhibition [1]	inhibition [2]	inhibition [3]	inhibition [4]	inhibition [5]	inhibition [6]	inhibition [7]	inhibition [8]	inhibition [9]	inhibition [10]	inhibition [11]	inhibition [12]	inhibition [13]	inhibition [14]	inhibition [15]	inhibition [16]	inhibition [17]	inhibition [18]	inhibition [19]	inhibition [20]
CCOc1ccc2c(-c3ccnc(Nc4cc(OC)cc(C(F)(F)F)c4)n3)cnn2n1	0.81%	-0.03%	1.2%	0.85%	7.21%	0.36%	2.15%	0.62%	0.2%	-0.28%	-0.21%	0.14%	-0.36%	-0.43%	-1.47%	-0.09%	-1.49%	0.44%	0.33%	1.36%
CS(=O)(=O)CCNCc1ccoc1-c1ccc2ncnc(Nc3ccc(OCc4ccccc4)cc3)c2c1	1.7%	0.9%	1.39%	-0.04%	0.54%	-0.54%	-1.25%	0.33%	-0.34%	-1.21%	-0.69%	-1.1%	0.07%	0.19%	-0.1%	-0.27%	-0.04%	1.27%	1.14%	-0.31%
CNC(=O)c1ncccc1Nc1nc(Nc2cc3c(cc2OC)CCCN3C(=O)CN(C)C)nc2[nH]ccc12	41.6%	9.65%	55.3%	1.9%	7.42%	3.34%	5.86%	1.64%	1.14%	1.58%	8.73%	3.75%	8.67%	5.58%	25.8%	2.99%	14.5%	3.13%	7.32%	3.92%

Source: ChEMBL document CHEMBL1961873, “Compounds: GSK PKIS; Assays: Nanosyn kinase panel” (2012)
